Data on 33 compounds can be found in PubChem BioAssay.

The subject of test [1] is transactivating tegument protein VP16 (Human herpesvirus 1). Put plainly: VP16 transactivation reporter inhibitors, counter-screen for SRC2 inhibitor project, cell-based, luminescence, single concentration (AID 652007). Conditions: cell-based VP16 transactivation luciferase reporter, at 8.9 µM, active compounds read high. On the technique in general: The purpose of a counterscreen is to sort out artefacts and off-target activity.

Test [2] deals with Nuclear receptor coactivator 2 (Homo sapiens) (UniProt Q15596). Kind of test: SRC2 coactivator transcriptional activity inhibitors, confirmation, cell-based, luminescence, HEK293, triplicate (AID 652008;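 active means mean inhibition above 46.5%, the solvent-only control mean plus 3 SD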;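 further: 0% = DMSO-treated cells and 100% = Gossypol at 36 µM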). Conditions: HEK293 GAL4-SRC2 luciferase reporter, at 8.9 µM, active compounds read high. Background: Reporter assays use an easily measured gene product as a stand-in for the process of interest.

A number with no mark means an inactive call. The source made the active and inactive calls. Unless noted, no stated cut-off is given here; in the data, active means inhibition above about 36%; inactive means the rest.

Chain of Nuclear receptor coactivator 2 (Homo sapiens) (Q15596 whole entry, looked up, the tested form may be a part): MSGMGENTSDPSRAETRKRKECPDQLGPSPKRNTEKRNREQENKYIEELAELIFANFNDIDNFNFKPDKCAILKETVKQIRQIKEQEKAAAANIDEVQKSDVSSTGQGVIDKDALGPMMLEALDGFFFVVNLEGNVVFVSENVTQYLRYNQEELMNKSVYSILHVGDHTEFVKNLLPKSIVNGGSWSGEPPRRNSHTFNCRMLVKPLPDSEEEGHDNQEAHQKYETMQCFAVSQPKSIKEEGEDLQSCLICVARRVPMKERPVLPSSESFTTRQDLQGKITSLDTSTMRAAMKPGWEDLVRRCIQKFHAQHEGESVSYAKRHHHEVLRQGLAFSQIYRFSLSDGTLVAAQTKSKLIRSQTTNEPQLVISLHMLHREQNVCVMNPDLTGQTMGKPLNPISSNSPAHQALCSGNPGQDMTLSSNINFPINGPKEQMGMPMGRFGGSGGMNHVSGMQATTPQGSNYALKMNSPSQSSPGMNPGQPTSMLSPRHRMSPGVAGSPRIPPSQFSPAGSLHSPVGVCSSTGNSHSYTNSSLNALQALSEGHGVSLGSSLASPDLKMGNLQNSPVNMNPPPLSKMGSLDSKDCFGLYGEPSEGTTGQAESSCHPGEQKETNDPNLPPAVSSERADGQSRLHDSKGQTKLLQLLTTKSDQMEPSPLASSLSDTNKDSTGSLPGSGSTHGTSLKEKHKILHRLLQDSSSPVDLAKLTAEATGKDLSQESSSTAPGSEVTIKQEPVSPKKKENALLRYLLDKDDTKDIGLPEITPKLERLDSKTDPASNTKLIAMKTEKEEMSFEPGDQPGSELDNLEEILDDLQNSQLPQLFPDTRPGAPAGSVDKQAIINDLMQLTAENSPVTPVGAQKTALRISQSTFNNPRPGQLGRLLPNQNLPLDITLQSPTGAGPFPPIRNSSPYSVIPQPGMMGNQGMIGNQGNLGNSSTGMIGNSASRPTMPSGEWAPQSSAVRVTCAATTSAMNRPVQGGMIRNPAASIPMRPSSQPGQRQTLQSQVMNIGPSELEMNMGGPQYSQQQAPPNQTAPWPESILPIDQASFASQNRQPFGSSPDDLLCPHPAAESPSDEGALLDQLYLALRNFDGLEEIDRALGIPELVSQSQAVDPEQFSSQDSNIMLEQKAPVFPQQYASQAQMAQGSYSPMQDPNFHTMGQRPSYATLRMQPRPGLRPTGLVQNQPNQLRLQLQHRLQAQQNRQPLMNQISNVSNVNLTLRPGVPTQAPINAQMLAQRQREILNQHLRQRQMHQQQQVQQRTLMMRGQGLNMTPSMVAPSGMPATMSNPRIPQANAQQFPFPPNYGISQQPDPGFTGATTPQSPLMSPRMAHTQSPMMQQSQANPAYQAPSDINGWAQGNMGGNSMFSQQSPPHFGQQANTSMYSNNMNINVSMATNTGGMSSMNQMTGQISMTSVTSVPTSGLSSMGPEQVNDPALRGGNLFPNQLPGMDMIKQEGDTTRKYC

In general, inhibition refers to the change of the read-out against control, counted positive when it falls. Consider `O=C1C(N2CCOCC2)=C(n2nnc3ccccc32)C(=O)c2ccccc21`, for which the inhibition was 43.9% (active) in test [1] and 34.6% in test [2].
Take `O=C(CSc1nc2nc(-c3cccs3)cc(C(F)(F)F)c2c(=O)[nH]1)C(F)(F)F`: the figures for the inhibition in test [1] and in test [2] were -28.3% and 10%, respectively.
The like results for `COc1cc(OC)nc(Nc2nc(C(N)Cc3ccc(F)cc3)cs2)n1` (stereo unspecified) were, in that order, -4.22% and -0.34%.
`COc1ccc(Cl)cc1C(=O)Nc1nc2ccccc2[nH]1`: the inhibition in test [1] was -42.5%; in test [2], 10.7%.
For the compound `Cc1ccc(N(C)C(=O)c2cc(S(=O)(=O)N3CCCCC3)c[nH]2)cc1`, the inhibition in test [1] was 1.11%; in test [2], 15.4%.
On to `O=C(O)c1cccc(CSc2nnc(COc3ccccc3)o2)c1`, for which the inhibition is 15.7% in test [1] and 34.5% in test [2].
For the compound `CC(C)c1nc(N2CCOCC2)c(C#N)c2c1CCC2`, the inhibition was -15.7% in test [1] and 4.3% in test [2].
The matching figures for `Cc1ccc(Cl)cc1N1CCN(C(=O)CCS(=O)(=O)c2ccc3c(c2)NC(=O)CO3)CC1`: 13.9% and 30.1%.
In the case of `CC(Sc1nnc(CN2CCCC2)n1Cc1ccccc1)C(=O)Nc1ccc(F)cc1` (stereo unspecified), the inhibition in test [1] is 1.17%; in test [2] it was -5.19%.
Regarding `O=C(Nc1ccc2c(c1)OCCO2)NC1(C(F)(F)F)Oc2ccccc2O1`, the inhibition in test [1] was -12.8%; in test [2], 43.7%.
For the compound `Cc1ccc(S(=O)(=O)c2nc(NCCN(C)C)sc2Cl)cc1`, the figures for the inhibition in test [1] and in test [2] were -5.23% and 28.4%, respectively.
With `Cc1cccc(C)c1Nc1nnc(SC(C)C(=O)Nc2c(C)n(C)n(-c3ccccc3)c2=O)s1` (stereo unspecified), the figures for the inhibition in test [1] and in test [2] were -15.1% and -13.2%, respectively.
As for `CCn1ccnc1CNC(=O)C1CCC(=O)N(Cc2ccccc2F)C1` (stereo unspecified), the inhibition in test [1] was -4.87%; in test [2] it was -23.7%.
In the case of `CCC(C)(C)c1ccc(Oc2ccc(NC(=O)COC(=O)C3=COCCO3)cc2)cc1`, the inhibition in test [1] is 33.8%; in test [2], 46.5%.
`CC(=O)Nc1ccc(NC(=O)c2nc(S(=O)(=O)Cc3cccc(C)c3)ncc2Cl)cc1`: the inhibition in test [1] was 21.6%; in test [2], 50.8% (active).
As to `COc1ccc(O)c(C(=O)c2cnn(S(=O)(=O)c3ccc(C)cc3)c2)c1`, the inhibition in test [1] is -7.7%; in test [2], 7.12%.
In the case of `O=S(=O)(Nc1cc(Sc2cccc3cccnc23)c(O)c2ccccc12)c1ccccc1`, the figures for the inhibition in test [1] and in test [2] were 97.2% (active) and 98.7% (active), respectively.
For the compound `N#Cc1c(N)nc2c(c1N)CC(C(F)(F)F)O2` (stereo unspecified), the inhibition in test [1] is -1.62%; in test [2] it was 12%.
The matching figures for `Cc1ccc(C)c(-c2nc3cc(N)ccc3o2)c1`: 36.8% (active) and 55% (active).
As to `Nc1ccc(C(=O)N2CCN(S(=O)(=O)c3ccc4c(c3)OCCO4)CC2)cc1[N+](=O)[O-]`, the figures for the inhibition in test [1] and in test [2] were 2.71% and 40.5%, respectively.
Consider `C=CCN=C1NN=C(c2cc(C)n(CCOC)c2C)CS1`, for which the inhibition is 69.5% (active) in test [1] and 86% (active) in test [2].
As for `O=C(Nc1ncn[nH]1)c1ccc(Cl)c(S(=O)(=O)Nc2ccc(Cl)cc2)c1`, the inhibition was -5.84% in test [1] and 5.69% in test [2].
As to `O=C(Nc1ccc(F)cc1)c1nc(S(=O)(=O)Cc2ccccc2)ncc1Cl`, the figures for the inhibition in test [1] and in test [2] were 36.6% (active) and 37.9%, respectively.
Turning to `N=c1nc(SCCC(=O)O)ss1`, the inhibition is 14.4% in test [1] and 51.7% (active) in test [2].
In the case of `C=CC[C@]12CC=CC(=O)[C@@]1(O)O[C@H](c1ccc(OC)c(OC)c1)[C@H]2C`, the inhibition in test [1] was 22.7%; in test [2], 32%.
In the case of `C[n+]1ccccc1/C=C/c1ccccc1Cl`, the inhibition in test [1] is -18.2%; in test [2], -7.01%.
In the case of `CCC(C)C(NC(=O)OCc1ccccc1)C(=O)OCN1C(=O)c2ccccc2C1=O` (stereo unspecified), the inhibition in test [1] was -13.9%; in test [2] it was -8.71%.
On to `CCc1ccc(CCNC(=O)OCCCN2CCC3(CCC(c4ccccc4)CC3)C2=O)cc1` (stereo unspecified), for which the inhibition is 5.9% in test [1] and 33.8% in test [2].
Consider `CC(C)(C)NS(=O)(=O)c1ccc(Oc2ncc(C(F)(F)F)cc2Cl)cc1`, for which the inhibition in test [1] was -20%; in test [2] it was 14.2%.
`Cc1sc(NC(=O)CSc2nnnn2C(C)C)c(C#N)c1C`: the inhibition in test [1] was 2.68%; in test [2] it was -4.47%.
For `O=C(c1ccc(S(=O)(=O)NCc2ccco2)cc1)N1CCN(Cc2ccc3c(c2)OCO3)CC1`, the inhibition is -2.59% in test [1] and 3.12% in test [2].
In the case of `O=C(c1cc2sccc2n1Cc1ccc(F)cc1)N1CCN(c2nc3ccccc3s2)CC1`, the inhibition is 6.21% in test [1] and 36.9% in test [2].
As to `Cc1ccc(N(C(=O)CCl)C(C(=O)NC2CCCCC2)c2cccnc2)cc1C` (stereo unspecified), the inhibition in test [1] is 55.2% (active); in test [2], 61.7% (active).
